Source: the supplement of paper PMC12669032
Values joined by “and” are separate entries in the source; they are usually repeats but may differ in a detail not shown here. Identical values can stand only once. Unmarked numbers belong to inactive results.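 Rule for the calls: active = AUC reduced over 20% with Padj below 0.05 in at least 2 of 3 replicates; inactive = otherwise.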

Experiments:
Test in all cases: growth AUC relative to DMSO control (median of replicates) (fraction); higher = more growth (less inhibition), active = hit call of the paper
Conditions in all cases: 20 µM; 24 h
[1] = system: Akkermansia muciniphila
Procedure, shortened: (§1)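 Area under the growth curve was normalised to the plate median of solvent-only wells, except on the industrial chemical plate, where row and column medians were used. Curves came from gut bacterial monocultures grown anaerobically at 37 °C in mGAM with 20 µM compound (1% DMSO), starting at OD600 0.05 and read at OD600 every hour for 24 h. The minimum OD of each curve was set to 0, and values are medians of three biological replicates grown on separate days.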

[2] = system: Bacteroides caccae
Procedure, shortened: as §1

[3] = system: Bacteroides clarus
Procedure, shortened: as §1

[4] = system: Bacteroides dorei
Procedure, shortened: as §1

[5] = system: Bacteroides stercoris
Procedure, shortened: as §1

[6] = system: Bacteroides thetaiotaomicron
Procedure, shortened: as §1

[7] = system: Bacteroides uniformis
Procedure, shortened: as §1

[8] = system: Bifidobacterium longum subsp. longum
Procedure, shortened: as §1

[9] = system: Clostridium difficile
Procedure, shortened: as §1

[10] = system: Collinsella aerofaciens
Procedure, shortened: as §1

Row | SMILES | growth AUC [1] | growth AUC [2] | growth AUC [3] | growth AUC [4] | growth AUC [5] | growth AUC [6] | growth AUC [7] | growth AUC [8] | growth AUC [9] | growth AUC [10]
1 | CCOP(=S)(OCC)SCS(=O)(=O)C(C)(C)C | 0.89 | 1.02 | 0.944 | 0.994 | 0.976 | 1.01 | 1.01 | 0.966 | 0.98 | 1.02
2 | COC(=O)/C=C(/C)OP(=O)(OC)OC | 1.05 and 1.08 | 0.952 and 0.906 | 1.02 and 1.08 | 0.879 and 1.01 | 0.938 and 1.2 | 0.992 and 0.984 | 0.981 and 0.997 | 1 and 1.06 | 0.956 and 1.01 | 0.959 and 0.989
3 | CCNc1nc(NC(C)(C)C)nc(SC)n1 | 1.02 | 0.947 | 0.94 | 0.871 | 1.07 | 0.728 | 0.905 | 0.915 | 0.967 | 1
4 | O=C(O)c1c(Cl)ccc2cc(Cl)cnc12 | 0.898 | 1 | 0.983 | 0.992 | 0.987 | 1.02 | 1 | 0.961 | 0.959 | 0.947
5 | CCS(=O)c1c(C#N)nn(-c2c(Cl)cc(C(F)(F)F)cc2Cl)c1N (stereo not given) | 0.952 | 1.04 | 0.996 | 1.01 | 1.04 | 0.961 | 0.959 | 1.01 | 1.02 | 1.01
6 | O=C(Nc1ccc(F)cc1F)c1cccnc1Oc1cccc(C(F)(F)F)c1 | 0.947 | 0.929 | 0.965 | 0.882 | 0.924 | 0.966 | 1.01 | 1 | 0.977 | 0.946
7 | Nc1ccc(Cc2ccc(N)c(Cl)c2)cc1Cl | 0.988 | 0.994 | 0.981 | 1.01 | 0.931 | 0.971 | 0.968 | 1.02 | 1 | 1
8 | CC(C)N(C(=O)SCC(Cl)=C(Cl)Cl)C(C)C | 1.26 | 1 | 1.02 | 0.955 | 0.955 | 0.999 | 0.989 | 1.01 | 0.994 | 0.953
9 | CC(=O)CC(c1ccc(Cl)cc1)c1c(O)c2ccccc2oc1=O (stereo not given) | 0.928 | 0.939 | 0.873 | 0.958 | 0.91 | 0.938 | 0.777 (active) | 0.939 | 1.04 | 1.01
10 | Nc1nc(N)nc(NC2CC2)n1 | 0.99 | 0.989 | 1.02 | 1.01 | 1.04 | 1 | 0.991 | 1.01 | 1.02 | 0.999
11 | CCOC(=O)C(Cl)Cc1cc(-n2nc(C)n(C(F)F)c2=O)c(F)cc1Cl (stereo not given) | 0.963 | 0.991 | 0.927 | 0.967 | 0.996 | 0.926 | 0.936 | 1.02 | 0.981 | 0.972
12 | N#Cc1sc2c(=O)c3ccccc3c(=O)c=2sc1C#N | 0.95 | 0.982 | 0.948 | 0.979 | 0.783 | 0.974 | 0.882 | 0.84 | 0.968 | 1.09
13 | CCOP(=S)(OCC)SCSP(=S)(OCC)OCC | 0.958 | 1 | 0.949 | 0.974 | 1.04 | 1.01 | 0.981 | 1.03 | 0.995 | 0.996
14 | Cc1nc(N(C)C)nc(OC(=O)N(C)C)c1C | 1.02 | 0.997 | 0.989 | 1.05 | 1.05 | 1.02 | 0.977 | 0.826 | 1.05 | 1.04
15 | COS(=O)(=O)[O-].Cn1c(-c2ccccc2)cc(-c2ccccc2)[n+]1C | 0.936 | 0.994 | 0.966 | 0.976 | 0.979 | 0.938 | 1.01 | 0.925 | 1.04 | 0.989
16 | c1ccc2c(c1)cc1ccc3cccc4ccc2c1c34 | 1.01 | 0.957 | 0.94 | 0.956 | 0.978 | 1 | 0.957 | 1.09 | 0.983 | 1.03
17 | CC1(C)[C@H](C(=O)O[C@H](C#N)c2cccc(Oc3ccccc3)c2)[C@@H]1C=C(Br)Br | 0.878 | 0.983 | 0.982 | 1.04 | 1.04 | 1.02 | 1.05 | 0.843 | 1.02 | 0.935
18 | CP(=O)(O)CCC(N)C(=O)[O-].[NH4+] (stereo not given) | 1.08 | 1.04 | 1.03 | 0.977 | 1.2 | 1 | 1.02 | 1.02 | 1.01 | 1.02
19 | C=C/C=C/CC1=C(C)C(OC(=O)[C@@H]2C(/C=C(\C)C(=O)OC)C2(C)C)CC1=O.C=C/C=C/CC1=C(C)[C@@H](OC(=O)[C@@H]2C(C=C(C)C)C2(C)C)CC1=O (stereo not given in full) | 0.901 | 0.966 | 0.918 | 1.02 | 0.87 | 0.967 | 0.971 | 0.698 | 1.01 | 0.949
20 | CCOP(=O)(OCC)ON1C(=O)c2cccc3cccc(c23)C1=O | 1.01 | 0.856 | 0.898 | 0.754 (active) | 0.482 (active) | 0.736 (active) | 0.683 (active) | 1.05 | 0.946 | 0.936
21 | O=c1oc2ccccc2c(O)c1C1CC(c2ccc(-c3ccc(Br)cc3)cc2)Cc2ccccc21 (stereo not given) | 0.966 | 0.91 | 0.335 (active) | 0.89 | 0.00883 (active) | 0.788 (active) | 0.86 | 0.647 (active) | 0.263 (active) | 0.911
22 | O=C(Nc1ccccc1)Nc1cnns1 | 0.941 | 0.868 | 0.921 | 0.918 | 1.04 | 0.941 | 1.01 | 1.03 | 0.936 | 0.969
23 | CCCCOC(=O)[C@@H](C)Oc1ccc(Oc2ccc(C#N)cc2F)cc1 | 1.1 | 0.973 | 1 | 0.969 | 0.973 | 0.954 | 0.975 | 0.984 | 0.981 | 0.984
24 | Oc1ccc(Cl)c(Cl)c1Cl | 0.923 | 0.922 | 0.975 | 1.02 | 1.15 | 1 | 0.96 | 0.969 | 0.998 | 0.993
25 | O=C(NC(=O)c1c(F)cccc1F)Nc1cc(Cl)c(OC(F)(F)C(F)C(F)(F)F)cc1Cl (stereo not given) | 0.997 | 0.981 | 0.982 | 1.02 | 1.01 | 0.99 | 0.962 | 0.981 | 1.04 | 0.94
26 | Oc1c(Br)cc(Br)cc1Br | 0.965 | 0.916 | 0.917 | 1.01 | 1.22 | 1.01 | 0.966 | 0.984 | 0.982 | 0.991
27 | COP(=S)(OC)SC(CC(=O)O)C(=O)O (stereo not given) | 0.974 | 1.01 | 0.963 | 0.986 | 1.06 | 0.991 | 0.99 | 1.01 | 1 | 1.05
28 | O=[N+]([O-])c1ccc(Oc2ccc(C(F)(F)F)cc2[N+](=O)[O-])cc1 | 0.834 | 0.929 | 0.878 | 0.88 | 1.05 | 0.92 | 0.917 | 0.936 | 1.02 | 0.93
